Test results taken from PubChem BioAssay AID624069 (Southern Research Specialized Biocontainment Screening …, 2012).
Values without a mark were called inactive. No rule for the calls is given here.

Experiment: viability of Vero 76 cells – cell-based, set 5, cytotoxicity control, dose response (AID 624069)
Settings: Vero 76 cells cytotoxicity; series mostly up to 25 µM; viability: at the top concentration
In the case of `CCN1CCN(Cc2nc3ccccc3c(=O)n2-c2ccccc2F)CC1`, the “viability” value is reported as 95.1%.
For `O=c1c2cc([N+](=O)[O-])ccc2nc(CN2CCNCC2)n1-c1ccccc1F`, the “viability” value was 89.6%.
For `CCN1CCN(Cc2nc3ccc([N+](=O)[O-])cc3c(=O)n2-c2ccccc2F)CC1`, the “viability” value was 93.1%.
With `CN1CCN(Cc2nc3ccc([N+](=O)[O-])cc3c(=O)n2-c2ccccc2F)CC1` the “viability” value was 101%.
With `CCN1CCN(Cc2nc3ccc([N+](=O)[O-])cc3c(=O)n2-c2ccccc2)CC1` the “viability” value was 91.7%.
With `CCN1CCN(Cc2nc3ccc(C(F)(F)F)cc3c(=O)n2-c2ccccc2F)CC1` the “viability” value was 94.5%.
In the case of `CC(C)(C)OC(=O)N1CCN(Cc2nc3ccc([N+](=O)[O-])cc3c(=O)n2-c2ccccc2F)CC1`, the “viability” value is reported as 98.8%.
In the case of `CCN1CCN(Cc2nc3ccc([N+](=O)[O-])cc3c(=O)n2-c2ccc(F)cc2)CC1`, the “viability” value is reported as 98%.
For `CCN1CCN(Cc2nc3ccc([N+](=O)[O-])cc3c(=O)n2-c2cccc(F)c2)CC1`, the “viability” value was 90.7%.
In the case of `O=C(NCc1ccco1)C1CCN(C(=O)c2cc3sccc3n2Cc2ccc(F)cc2)CC1`, the “viability” value is reported as 74.5%.
